From PubChem BioAssay
IL1B secr inh: blocks inflammasome-driven IL-1 beta release; THP-1 LPS/ATP IL-1B secretion, AlphaLISA, 16 h; stronger effect = lower value; 360,000 compounds, 4.7% hits; activity change, % at 57.5 µM; in the data active = activity change below about -50%; inconclusive = mostly about -30% to -49%
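Secreted IL-1B measured by AlphaLISA bead assay after 16 h compound exposure of THP-1 cells; compounds (final up to 57.5 uM) added 1 h before LPS (250 ng/mL) and ATP (1.25 mM) stimulation; lower signal means less secretion.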
HT1080 IDH1KD tx: kills HT-1080 cells with IDH1 knockdown. Potency, µM (top dose mostly 46.1 µM), for the others: at the top dose activity, negative = toxicity, actives largely listed as cytotoxic. HT-1080 IDH1 knockdown viability, ATP luminescence, 48 h. 360,000 compounds, 2% hits;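 note: potency is the fitted concentration of half-maximal effect; 0% = DMSO wells and -100% = cell-free medium wells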
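Viability of IDH1-knockdown HT-1080 fibrosarcoma cells was assessed by CellTiter-Glo after 48 h at 37 °C with titrated compound; concentration-effect curves were classified by fit quality and response size.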
ELG1 repair inh: blocks ELG1-dependent DNA repair in HEK293T cells | Potency, µM (titrated, usually from 46.1 µM), for inactives: top-dose activity change, negative = inhibition, actives largely listed as inhibitors | 330,000 compounds, 2.3% hits | AID 504467 | HEK293T ELG1-luciferase reporter, luminescence, 16 h; DNA damage induced by 5-fluorouridine; note: potency is the fitted concentration of half-maximal effect; nearly all actives have a fitted effect of over 55% in size
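In this reporter screen, reduction of luminescence relative to DMSO vehicle indicated activity. Compounds and 5-fluorouridine were added together to 2,000 cells per well, incubated for 16 hr at 37 °C, then developed with ONE-Glo.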
HT1080NT lethal: kills 2HG-producing HT-1080-NT fibrosarcoma cells; HT-1080-NT fibrosarcoma viability, CellTiter-Glo ATP luminescence, 48 h; Potency, µM (series often up to 46.1 µM), inactives show at the highest dose activity, negative = less viability, actives largely listed as cytotoxic; 360,000 compounds, 1.6% hits;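 note: NT is the 2HG producing partner of a matched IDH1 knockdown line; potency is the fitted concentration of half-maximal effect; 0% = DMSO-treated cells and -100% = media-only wells without cells; nearly all actives have a fitted effect of over 55% in size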
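750 cells/well, RPMI + 5% FBS; 2 h settle, compound pin-transfer, 48 h at 37 degrees C. CellTiter-Glo 10 min RT, luminescence. Normalized to DMSO and media-only wells.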
TDP1 cell CPT: DT40-hTDP1 cell growth loss with CPT; chicken DT40 Tdp1-/-;hTDP1 cells + 20 nM CPT, ATP luminescence, 48 h; Potency, µM (titrated, usually from 46.2 µM), inactives show at the highest dose activity change, negative = growth inhibition, usual class: inhibitors; 420,000 compounds, 12% hits; note: potency is the fitted concentration of half-maximal effect; nearly all actives have a fitted effect of over 55% in size
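Chicken DT40 Tdp1-/- cells stably complemented with human TDP1 were seeded at 400 cells/well in medium containing 20 nM camptothecin, exposed to pin-transferred compounds, and grown at 37 °C for at least 48 hr. Viability was read as ATP luminescence.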
TDP1 cell noCPT: qHTS for Inhibitors of human tyrosyl-DNA phosphodiesterase 1 (TDP1): qHTS in cells in absence of CPT; 420,000 compounds, 15% hits; DT40 Tdp1-/- hTDP1 cells, no CPT, ATP luminescence, 48 h; Potency, µM (series often up to 46.2 µM), for inactives: at the highest dose activity change, negative = growth inhibition, actives largely listed as inhibitors; AID 686978, 2013; note: potency is the fitted concentration of half-maximal effect; nearly all actives have a fitted effect of over 55% in size
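Stably hTDP1-transfected Tdp1-null chicken DT40 cells were treated with library compounds minus camptothecin and grown for at least 48 hr at 37 °C, after which cellular ATP was quantified by luminescence.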
* = called active by the depositor; u = inconclusive; x = no result given; [ ] = dose if it differs, or a comment. Most compounds without a hit are left out; they make up all but 19% or so of the library. Unless noted, calls come from the whole dose curve; as a rule, active = well fitted curve in the direction sought with a large enough effect; inconclusive = small, poorly fitted or top-dose-only effect, or another doubt; inactive = no such curve, though single readings can be large; an effect the other way counts as inactive or inconclusive. Unless noted, % is set by controls: 0 for no effect and ±100 for the full control effect.

SMILES | IL1B secr inh | HT1080 IDH1KD tx | ELG1 repair inh | HT1080NT lethal | TDP1 cell CPT | TDP1 cell noCPT
CSc1nc(Oc2ccc(F)cc2)c2ccccc2n1 | 1.2 | -11.1% | -0.2% | -0.6% | 3.8% | -8.0%
C=CCN(C(=O)CN1CCCCC1)c1nc(-c2ccccc2)cs1 | -12.5 | u | 7.7% | u | u | u
C=CCn1c(=O)c2c(nc3n2CCCN3CCc2ccc(OC)c(OC)c2)n(C)c1=O | 5.4 | -5.0% | -2.3% | -3.1% | 4.2% | -27.1%
CC(=O)Nc1ccc(Nc2ncnc3c2c(-c2ccccc2)cn3-c2ccccc2)cc1 | x | x | x | x | 16.4µM* | 18.4µM*
Cc1cc(C)n(CC(=O)NNC(=O)c2ccc(S(C)(=O)=O)cc2)n1 | 11.7 | -4.3% | 3.9% | -2.6% | -4.6% | -3.9%
COc1ccc(CNC(=O)c2csc(Cc3ccc(Cl)cc3)n2)cc1 | -55.1* | -1.9% | u | -0.3% | -17.5% | -20.3%
Cc1c(Cl)cccc1NC(=O)CN1C(=O)COc2ccc(S(=O)(=O)N3CCCCCC3)cc21 | x | x | x | x | 16.4µM* | u
Cc1ccc(-n2c(SCC(=O)O)nc3c(sc(=S)n3-c3ccc(C)c(C)c3)c2=O)cc1 | 3.7 | 5.3% | -3.5% | -3.4% | 11.8% | -9.5%
Cc1ccc(S(=O)(=O)N2CCOCC2)cc1C(=O)N1CCC(Cc2ccccc2)CC1 | -29.5 | -3.1% | -11.1% | 6.0% | u | 14.6µM*
Cc1onc(C(=O)N2CCC(Cc3ccccc3)CC2)c1[N+](=O)[O-] | -5.0 | 10.3µM* | -1.6% | 5.8µM* | u | u
O=C(OCc1ccccc1)c1ccc(NCc2cc(O)ccc2O)cc1 | -76.2* | 5.8µM* | x | 9.2µM* | 4.61µM* | 3.66µM*
COc1ccccc1C(=O)COC(=O)c1cc(=O)[nH]c2ccccc12 | 6.4 | 11.2% | u | 8.7% | -6.3% | -23.1%
COc1ccc(Cl)cc1NC(=O)C(C)N(C)Cc1ccc(C(F)(F)F)cc1 (stereo not drawn) | 25.6 | u | -23.1% | -15.2% | -29.9% | -32.1%
CCN(CC(=O)Nc1ccc(OC)cc1)C(=O)C1CCN(C(=O)c2ccc(Cl)cc2)CC1 | 4.2 | -0.1% | -19.7% | -4.3% | 7.5% | 5.8%
CCCCn1c(N)c(N(CCOC)C(=O)COC(=O)CSc2cc(C)c3ccccc3n2)c(=O)[nH]c1=O | -2.1 | 13.0% | 13.8% | 12.6% | -14.7% | -8.8%
Cc1nc(N/N=C/c2ccc(O)cc2O)cc(N2CCOCC2)n1 | -99.1* | 4.11µM* | u | u | u | u
CN(CCCS(=O)(=O)[O-])c1ccc(/C=C/c2ccc3ccccc3[n+]2C)cc1 | 10.4 | -3.4% | 4.4% | 0.6% | -14.8% | u
CCOC(=O)C1=C(C)NC(C)=C(C(=O)OCC)C1c1ccc(OC)cc1 | 14.5 | -27.5% | -25.2% | -15.7% | 14.6µM* | 23.1µM*
O=c1oc2ccc3ccccc3c2cc1-c1nnc(-c2ccccc2)o1 | -58.3* | 2.1%[9.24 µM] | u | -0.1% | u | u
O=C(C1CCN(S(=O)(=O)c2cccc3nonc23)CC1)N1CCN(c2ccc(F)cc2)CC1 | x | x | x | x | 20.6µM* | 11.6µM*
Cc1ccc(N2CCn3c2nc2c3c(=O)n(CCc3ccccc3)c(=O)n2C)cc1C | x | x | x | x | -9.3% | -26.9%
Cc1ccc(S(=O)(=O)c2nc(-c3ccccc3F)oc2N2CCCCC2)cc1 | x | x | x | x | u | 14.6µM*
Cc1ccc(C)c(N2CCN(C(=O)c3nn(C)c4c3CS(=O)(=O)c3ccccc3-4)CC2)c1 | u | -26.1% | u | -23.8% | 23.1µM* | 23.1µM*
CCOC(=O)Cc1ccc(NC(=O)N2CC(C)Oc3ccc(Cl)cc32)cc1 (stereo not drawn) | x | x | x | x | 16.4µM* | u
O=C1NC[C@H](Cc2ccccc2)N(C[C@H]2CCCN2C[C@H](Cc2ccccc2)N2C[C@H](Cc3ccccc3)N(CCc3ccccc3)C(=O)C2=O)C1=O | -77.4* | u | x | u | u | 16.4µM*
SMILES | IL1B secr inh | HT1080 IDH1KD tx | ELG1 repair inh | HT1080NT lethal | TDP1 cell CPT | TDP1 cell noCPT
CC(=O)NC(c1ccccc1)c1cccnc1 (stereo not drawn) | -23.5 | -3.3% | -4.2% | -0.5% | -15.0% | -14.7%
Cc1cccn2c(=O)c(C(=O)NCCc3ccc(S(N)(=O)=O)cc3)c(O)nc12 | x | x | x | x | -12.4% | -2.7%
Cc1nc2cc(N=NC3=C(O)CCCC3=O)ccc2s1 | 6.6 | -13.7% | u | 3.8% | 13.0% | -2.3%
Cc1ccc(NC(=O)CSCC(=O)N2CCN(c3cccc(C(F)(F)F)c3)CC2)cc1 | -6.1 | -1.9% | -2.0% | 4.0% | u | 14.6µM*
CC(C)NC(=O)c1cc2cc([N+](=O)[O-])ccc2s1 | -7.2 | -0.8% | -18.8% | 0.2% | u | 14.6µM*
CCOc1ccc(C2c3c(oc4cc(C)c(C)cc4c3=O)C(=O)N2c2ccccn2)cc1 (stereo not drawn) | x | x | x | x | 14.9% | -1.6%
COc1ccc(CNC(=O)C2CCCN2C(=O)Nc2cccc(Cl)c2)cc1 (stereo not drawn) | -9.2 | 0.9% | x | -0.4% | -16.2% | u
CC(C)Cn1c(=O)c(C(=O)Nc2cnccn2)c(O)c2ccccc21 | 30.9 | 5.4% | 0.3% | 0.7% | u | 25.9µM*
O=c1[nH]c2ccccc2cc1CN(c1ccccc1)S(=O)(=O)c1ccccc1 | 12.0 | 0.0% | -0.3% | 10.0% | -24.4% | -13.4%
Cc1cccc(N2CCN(C(=O)c3ccc4c(Cl)c5c(nc4c3)CCCC5)CC2C)c1 (stereo not drawn) | x | x | x | x | -25.2% | u
CCc1ccc(NC(=O)CSc2nc(=O)n(CCCN3CCOCC3)c3c2CCC3)cc1 | -3.1 | 5.1% | -14.7% | -1.2% | 6.5% | -15.3%
Cc1cccc(CSc2nnc(-c3ccco3)o2)c1 | -20.9 | 17.1% | u | 17.4% | 8.7% | -4.6%
O=C(Nc1nc(-c2ccc(Cl)cc2)cs1)c1cccnc1 | -9.6 | -2.0% | -4.0% | -9.4% | u | 18.4µM*
Cc1cn2c(=O)cc(COc3ccc(NC(=O)COc4ccccc4)cc3)nc2s1 | x | x | x | x | 3.4% | -24.6%
CNC(=O)c1ccc2nc(-c3ccco3)c(-c3ccco3)nc2c1 | x | x | x | x | 20µM* | u
CCn1nc(C)c(CNC(=O)c2ccc(OC3CCN(Cc4ccccn4)CC3)cc2)c1C | 22.7 | -25.9% | u | u | 6.51µM* | 2.91µM*
Cc1ccc(C)c(Nc2nc3c(S(=O)(=O)c4ccc(Br)cc4)nnn3c3ccsc23)c1 | x | x | x | x | 18.4µM* | 20.6µM*
CCN1CCN(C(=O)C(Cc2ccccc2)NC(=O)c2ccc(Cl)c(S(=O)(=O)N(C)C)c2)CC1 (stereo not drawn) | 0.0 | -1.3% | -3.7% | 0.1% | u | u
